As usually defined, the inhibition is the relative decrease from the control value, in per cent.

The structures appear in SMILES notation. A number with no mark means an inactive call. The source made the active and inactive calls. Rule as the data show it, unless noted: active = inhibition above about 30%; inactive = the rest.

The test system of one assay is transactivating tegument protein VP16 (Human herpesvirus 1), Gal4-VP16 luciferase reporter. The assay can be described thus: repression of VP16-driven luciferase reporter – cell-based, luminescence, high throughput, counter-screen for SRC3 inhibitor project (AID 588794). The note with it: mammalian cells, at 3.6 µM, active compounds read high. A general note: A reporter such as luciferase makes a cellular process visible.
As to `Cc1cc(C(=O)CN2C(=O)c3ccccc3S2(=O)=O)c(C)n1C(C)C`, the inhibition is 24.3%.

On to `O=C(CCCN1C(=O)/C(=C/c2ccccc2Cl)SC1=S)NNC(=O)c1ccncc1`, for which the inhibition is 8.23%.

On to `Cc1ccc2nc(C(F)(F)F)c(C#N)c(N)c2c1`, for which the inhibition was 9.27%.

Consider `CCCC(=O)N1CCN(c2ccc(NC(=O)c3cc4ccccc4o3)cc2Cl)CC1`, for which the inhibition is 5.64%.

Take `O=C(CCCN1C(=O)/C(=C/c2ccccc2Cl)SC1=S)NNC(=O)c1ccc(Cl)cc1Cl`: the inhibition was 32.6% (active).

For the compound `c1cc2c(cc1C1=NNC(=NC3CC3)SC1)OCCO2`, the inhibition was 46.4% (active).

As to `O=C1C=CC(=C(c2ccc(O)cc2)c2ccc(O)cc2)C=C1`, the inhibition was 47.5% (active).

With `CC1=C(C(=O)OCc2ccc3c(c2)OCO3)C(c2ccc(Cl)cc2)NC(=O)N1` (stereo not given), the inhibition is 74.7% (active).

As for `COc1ccc(-c2cc3nc(C)n(N)c(=O)c3s2)cc1`, the inhibition is 41.7% (active).

Regarding `COc1ccc(-c2cc(=O)oc3c(C)c(O)ccc23)cc1`, the inhibition is 39.7% (active).

In the case of `O=C(CCl)N(C1CCCC1)C1CCS(=O)(=O)C1` (stereo not given), the inhibition was 42.4% (active).

On to `O=[N+]([O-])c1ccc2ncnc(N3CCN(Cc4ccc5c(c4)OCO5)CC3)c2c1`, for which the inhibition is 53.2% (active).

As for `CCOc1ccc(/C=C2\SC(=S)N(CCC(=O)O)C2=O)cc1`, the inhibition is -33.1%.

Consider `CCCN(CC(=O)Nc1ccccc1C)C(=O)CCl`, for which the inhibition was 48.1% (active).

Regarding `Cc1nn(C(C)(C)C)c(C)c1/C=N/OC(=O)Nc1ccc(Cl)c(Cl)c1`, the inhibition was 16.6%.

Consider `C=CCN(CC=C)c1ncnc2[nH]ncc12`, for which the inhibition was 50.9% (active).

In the case of `CC(=O)c1ccc(-n2c(C)c(C(C)=O)c3cc(O)ccc32)cc1`, the inhibition is 45.6% (active).

For the compound `Nc1ncc([N+](=O)[O-])c(N2CCCCCC2)n1`, the inhibition is 50.2% (active).

Take `COCC(C)n1c(C)cc(C(=O)COC(=O)c2cccn2C)c1C` (stereo not given): the inhibition was -13.8%.

For `NC(=O)c1sc2nc3c(c(-c4cccs4)c2c1N)CCCCC3`, the inhibition was 58.4% (active).

As to `COc1ccc(-c2cncnc2-c2ccc(OC)cc2O)cc1`, the inhibition was 36.3% (active).

With `COc1ccc2ncn(-c3ccccc3)c2c1`, the inhibition was 32.7% (active).

As to `Cc1[nH]nc2ncc(C(=O)c3ccccc3O)cc12`, the inhibition was 43.9% (active).

With `Cc1c([N+](=O)[O-])c2ccc(O)cc2n1-c1ccccc1`, the inhibition was 31.6% (active).

Consider `CC1(Cc2cccc(F)c2)C(=O)Nc2ccc(-c3cccnc3)cc21` (stereo not given), for which the inhibition is 49.2% (active).

As to `O=C(NC1CCCCC1)C(c1cccnc1)N(C(=O)CCl)c1cccc(Cl)c1` (stereo not given), the inhibition is 26.8%.

For `Cc1ccc(S(=O)(=O)c2ccc([N+](=O)[O-])cn2)cc1`, the inhibition is -18.7%.

For the compound `CCn1c2ccccc2c2cnc(N=CN(C)C)c(C#N)c21`, the inhibition was 19.6%.

Take `COc1ccc(Nc2ccnc3ccccc23)cc1`: the inhibition was 30.3% (active).

`COc1ccc(C2=Nn3c(nnc3-c3ccncc3)SC2)cc1`: the inhibition was 48.6% (active).

Regarding `COc1ccc(-n2c(C)c(C(C)=O)c3cc(O)ccc32)cc1`, the inhibition is 55.6% (active).

With `Cc1ccc(OCC(=O)c2cc(C)n(Cc3cccs3)c2C)c([N+](=O)[O-])n1`, the inhibition is 8.55%.

In the case of `O=C(CCl)N1N=C(c2ccco2)CC1c1ccco1` (stereo not given), the inhibition is 12.5%.

Take `CC1(C)Cc2c(ccc3ccccc23)C(=O)N1`: the inhibition was 37.2% (active).

Regarding `OCCCNc1ncnc2scc(-c3ccc(Cl)cc3)c12`, the inhibition is 47.1% (active).

Consider `Cc1ccccc1C(=O)N1CCN(c2ccc(NC(=O)c3ccc4c(c3)OCCO4)cc2)CC1`, for which the inhibition was 43% (active).

For `C=C1C(=O)[C@@]23[C@H](O)C[C@@H]4C(C)(C)CC[C@H](O)[C@@]4(C)[C@@H]2CC[C@@H]1[C@H]3O`, the inhibition was 49.6% (active).

On to `N#CC(C#N)c1ccnc2ccccc12`, for which the inhibition is 40.6% (active).

As to `CCCCN(c1ccccc1)c1ncnc(N)c1[N+](=O)[O-]`, the inhibition was 57.6% (active).

For the compound `CCOC(=O)c1cccc2c1-c1ccccc1/C2=N/O`, the inhibition was 23.7%.

The target in another assay is Nuclear receptor coactivator 1 (Homo sapiens) (UniProt Q15788). Put plainly: NCOA1 GAL4-fusion reporter inhibition – cell-based, luminescence, quadruplicate, confirmation (AID 588820;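 active = mean inhibition above 46.68%, the untreated control wells mean plus 3 SD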;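 also: 0% = DMSO wells and 100% = gossypol 36 µM treated wells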). The note with it: HEK293 GAL4-SRC1 luciferase reporter, at 3.6 µM, active compounds read high.
Nuclear receptor coactivator 1 (Homo sapiens), sequence (Q15788 whole entry, looked up, the tested form may be a part): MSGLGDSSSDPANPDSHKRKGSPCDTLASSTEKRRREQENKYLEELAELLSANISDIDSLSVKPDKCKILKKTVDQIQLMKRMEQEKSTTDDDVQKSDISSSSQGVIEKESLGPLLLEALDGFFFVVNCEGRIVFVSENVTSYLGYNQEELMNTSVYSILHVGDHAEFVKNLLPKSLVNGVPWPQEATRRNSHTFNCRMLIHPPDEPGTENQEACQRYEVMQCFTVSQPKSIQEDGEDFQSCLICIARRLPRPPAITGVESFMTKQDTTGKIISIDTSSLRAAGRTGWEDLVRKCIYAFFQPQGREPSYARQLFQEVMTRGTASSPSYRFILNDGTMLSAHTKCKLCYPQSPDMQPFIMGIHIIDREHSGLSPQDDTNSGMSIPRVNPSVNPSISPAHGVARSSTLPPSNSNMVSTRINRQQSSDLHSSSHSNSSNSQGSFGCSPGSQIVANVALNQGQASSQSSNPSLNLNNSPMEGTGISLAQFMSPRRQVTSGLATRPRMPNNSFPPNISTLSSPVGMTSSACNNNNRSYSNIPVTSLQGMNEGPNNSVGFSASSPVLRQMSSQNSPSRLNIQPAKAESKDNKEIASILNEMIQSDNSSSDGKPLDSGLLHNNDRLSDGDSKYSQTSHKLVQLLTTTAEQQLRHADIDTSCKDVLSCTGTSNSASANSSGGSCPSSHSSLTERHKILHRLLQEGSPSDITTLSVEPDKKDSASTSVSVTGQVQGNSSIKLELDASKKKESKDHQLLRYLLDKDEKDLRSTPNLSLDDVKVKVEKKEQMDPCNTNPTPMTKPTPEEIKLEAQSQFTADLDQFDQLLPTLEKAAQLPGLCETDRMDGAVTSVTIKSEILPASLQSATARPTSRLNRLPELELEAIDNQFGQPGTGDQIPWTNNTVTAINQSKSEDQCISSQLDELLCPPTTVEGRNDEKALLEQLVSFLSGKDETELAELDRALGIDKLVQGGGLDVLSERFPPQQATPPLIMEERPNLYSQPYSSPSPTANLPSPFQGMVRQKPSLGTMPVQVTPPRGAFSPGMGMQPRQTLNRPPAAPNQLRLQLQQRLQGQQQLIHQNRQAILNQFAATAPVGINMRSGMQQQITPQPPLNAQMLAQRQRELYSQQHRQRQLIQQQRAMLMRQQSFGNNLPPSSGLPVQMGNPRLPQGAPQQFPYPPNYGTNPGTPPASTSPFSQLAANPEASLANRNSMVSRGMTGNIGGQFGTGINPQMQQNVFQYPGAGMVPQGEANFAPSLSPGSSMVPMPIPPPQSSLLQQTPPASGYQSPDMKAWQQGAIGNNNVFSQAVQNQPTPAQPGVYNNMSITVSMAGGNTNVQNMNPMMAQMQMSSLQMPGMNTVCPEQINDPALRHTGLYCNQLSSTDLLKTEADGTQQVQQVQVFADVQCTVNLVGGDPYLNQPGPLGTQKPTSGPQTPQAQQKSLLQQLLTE
Turning to `Cc1cc(C(=O)CN2C(=O)c3ccccc3S2(=O)=O)c(C)n1C(C)C`, the inhibition is -24.8%.

`O=C(CCCN1C(=O)/C(=C/c2ccccc2Cl)SC1=S)NNC(=O)c1ccncc1`: the inhibition was 10.8%.

Take `Cc1ccc2nc(C(F)(F)F)c(C#N)c(N)c2c1`: the inhibition is 27.6%.

As for `CCCC(=O)N1CCN(c2ccc(NC(=O)c3cc4ccccc4o3)cc2Cl)CC1`, the inhibition is -6.77%.

Turning to `O=C(CCCN1C(=O)/C(=C/c2ccccc2Cl)SC1=S)NNC(=O)c1ccc(Cl)cc1Cl`, the inhibition was 37.1%.

`c1cc2c(cc1C1=NNC(=NC3CC3)SC1)OCCO2`: the inhibition is 15.5%.

For `O=C1C=CC(=C(c2ccc(O)cc2)c2ccc(O)cc2)C=C1`, the inhibition is 54% (active).

As to `CC1=C(C(=O)OCc2ccc3c(c2)OCO3)C(c2ccc(Cl)cc2)NC(=O)N1` (stereo not given), the inhibition is 69.2% (active).

With `COc1ccc(-c2cc3nc(C)n(N)c(=O)c3s2)cc1`, the inhibition was 19.4%.

`COc1ccc(-c2cc(=O)oc3c(C)c(O)ccc23)cc1`: the inhibition is 50.3% (active).

In the case of `O=C(CCl)N(C1CCCC1)C1CCS(=O)(=O)C1` (stereo not given), the inhibition is 58.3% (active).

Regarding `O=[N+]([O-])c1ccc2ncnc(N3CCN(Cc4ccc5c(c4)OCO5)CC3)c2c1`, the inhibition was 64.4% (active).

As for `CCOc1ccc(/C=C2\SC(=S)N(CCC(=O)O)C2=O)cc1`, the inhibition was 39.5%.

On to `CCCN(CC(=O)Nc1ccccc1C)C(=O)CCl`, for which the inhibition is 48.8% (active).

As to `Cc1nn(C(C)(C)C)c(C)c1/C=N/OC(=O)Nc1ccc(Cl)c(Cl)c1`, the inhibition was 25.3%.

In the case of `C=CCN(CC=C)c1ncnc2[nH]ncc12`, the inhibition is 53.9% (active).

For `CC(=O)c1ccc(-n2c(C)c(C(C)=O)c3cc(O)ccc32)cc1`, the inhibition was 45.9%.

For the compound `Nc1ncc([N+](=O)[O-])c(N2CCCCCC2)n1`, the inhibition was 67.5% (active).

Turning to `COCC(C)n1c(C)cc(C(=O)COC(=O)c2cccn2C)c1C` (stereo not given), the inhibition is -58.2%.

For the compound `NC(=O)c1sc2nc3c(c(-c4cccs4)c2c1N)CCCCC3`, the inhibition was 77.6% (active).

As to `COc1ccc(-c2cncnc2-c2ccc(OC)cc2O)cc1`, the inhibition was 57.1% (active).

`COc1ccc2ncn(-c3ccccc3)c2c1`: the inhibition is 46.1%.

Take `Cc1[nH]nc2ncc(C(=O)c3ccccc3O)cc12`: the inhibition was 68.7% (active).

For `Cc1c([N+](=O)[O-])c2ccc(O)cc2n1-c1ccccc1`, the inhibition is 55.4% (active).

On to `CC1(Cc2cccc(F)c2)C(=O)Nc2ccc(-c3cccnc3)cc21` (stereo not given), for which the inhibition is 65% (active).

Consider `O=C(NC1CCCCC1)C(c1cccnc1)N(C(=O)CCl)c1cccc(Cl)c1` (stereo not given), for which the inhibition was 33.4%.

As for `Cc1ccc(S(=O)(=O)c2ccc([N+](=O)[O-])cn2)cc1`, the inhibition is -25.7%.

With `CCn1c2ccccc2c2cnc(N=CN(C)C)c(C#N)c21`, the inhibition is 28.3%.

As for `COc1ccc(Nc2ccnc3ccccc23)cc1`, the inhibition was 52.8% (active).

Regarding `COc1ccc(C2=Nn3c(nnc3-c3ccncc3)SC2)cc1`, the inhibition was 57.8% (active).

For `COc1ccc(-n2c(C)c(C(C)=O)c3cc(O)ccc32)cc1`, the inhibition was 64.1% (active).

For the compound `Cc1ccc(OCC(=O)c2cc(C)n(Cc3cccs3)c2C)c([N+](=O)[O-])n1`, the inhibition was 24%.

As for `O=C(CCl)N1N=C(c2ccco2)CC1c1ccco1` (stereo not given), the inhibition was 32.7%.

Turning to `CC1(C)Cc2c(ccc3ccccc23)C(=O)N1`, the inhibition is 55% (active).

On to `OCCCNc1ncnc2scc(-c3ccc(Cl)cc3)c12`, for which the inhibition is 62.6% (active).

Regarding `Cc1ccccc1C(=O)N1CCN(c2ccc(NC(=O)c3ccc4c(c3)OCCO4)cc2)CC1`, the inhibition is 32.2%.

For the compound `C=C1C(=O)[C@@]23[C@H](O)C[C@@H]4C(C)(C)CC[C@H](O)[C@@]4(C)[C@@H]2CC[C@@H]1[C@H]3O`, the inhibition was -18%.

For the compound `N#CC(C#N)c1ccnc2ccccc12`, the inhibition is 64.1% (active).

For `CCCCN(c1ccccc1)c1ncnc(N)c1[N+](=O)[O-]`, the inhibition was 64.5% (active).

For `CCOC(=O)c1cccc2c1-c1ccccc1/C2=N/O`, the inhibition was 46.5%.

Values taken from PubChem BioAssay.
